# PubChem BioAssay (NCATS)
# “And” between values parts separate entries of the source, which are not always exact repeats. Equal values may be shown once. The source made the active and inactive calls. The call rests on the fitted dose curve.
# Assay: qHTS drug screen for cell cycle checkpoint inhibitors in PARPi-resistant BRCA-mutant ovarian cancer cell lines. (AID 1963452)
# Conditions: PEO1/OlaR viability, CellTiter-Glo luminescence, 96 h, stronger effect = lower value
# Description: Women's Malignancies Branch, Center for Cancer Research (CCR),
# National Cancer Institute (NCI), National Institutes of Health (NIH), Bethesda, MD
# Poly (ADP-ribose) polymerase inhibitors (PARPis) have changed the treatment paradigm in breast cancer gene (BRCA) - mutant high-grade serous ovarian carcinoma (HGSC). However, most patients eventually develop resistance to PARPis, highlighting an unmet need for improved therapeutic strategies. Using high-throughput drug screens, we identified ataxia telangiectasia and rad3-related protein/checkpoint kinase 1 (CHK1) pathway inhibitors as cytotoxic and further validated the activity of the CHK1 inhibitor (CHK1i) prexasertib in PARPi-sensitive and -resistant BRCA-mutant HGSC cells and xenograft mouse models. CHK1i monotherapy induced DNA damage, apoptosis, and tumor size reduction. We then conducted a phase 2 study (NCT02203513) of prexasertib in patients with BRCA-mutant HGSC. The treatment was well tolerated but yielded an objective response rate of 6% (1 of 17; one partial response) in patients with previous PARPi treatment. […] BRCA reversion mutation in previously PARPi-treated BRCA-mutant patients was not associated with resistance to CHK1i.
# Among others, 1082 oncology drugs, both approved and investigational, were prioritized based on their status in clinical trial development. […] Drugs with average Z-AUC values less than -1.0 in all three cell lines were classified as "hits" resulting in 151 oncology drug hits. The screen also confirmed cross-resistance between olaparib and other PARPis (rucaparib, niraparib, and talazoparib) in PARPi-resistant PEO1/OlaR and PEO4.
# [1] G. L. Lin, K. M. Wilson, M. Ceribelli, B. Z. Stanton, P. J. Woo, S. Kreimer, E. Y. Qin, X. Zhang, J. Lennon, S. Nagaraja, P. J. Morris, M. Quezada, S. M. Gillespie, D. Y. Duveau, A. M. Michalowski, P. Shinn, R. Guha, M. Ferrer, C. Klumpp-Thomas, S. Michael, C. McKnight, P. Minhas, Z. Itkin, E. H. Raabe, L. Chen, R. Ghanem, A. C. Geraghty, L. Ni, K. I. Andreasson, N. A. Vitanza, K. E.Warren, C. J. Thomas, M. Monje, Therapeutic strategies for diffuse midline glioma from high-throughput combination drug screening. Sci. Transl. Med. 11, (2019).
# [2] T. M. Yamamoto, A. McMellen, Z. L. Watson, J. Aguilera, R. Ferguson, E. Nurmemmedov, T. Thakar, G. L. Moldovan, H. Kim, D. M. Cittelly, A. M. Joglar, E. P. Brennecke, H. Wilson, K. Behbakht, M. J. Sikora, B. G. Bitler, Activation of Wnt signaling promotes olaparib resistant ovarian cancer. Mol. Carcinog. 58, 1770 - 1782 (2019).
# PROTOCOL TABLE (as described by Inglese J, Shamu CE and Guy RK. 2007)
# SEQUENCE No. (e.g., 1, 2, 3, etc.); […] (e.g., Cells, Incubation, Reagent, etc.); VALUE; DESCRIPTION.
# 1; Compounds; 20nL; 1536-well white tissue culture-treated plates.
# 2; Cells; 5 uL; PEO1, PEO4, and PEO1/OlaR cells at 600 cells per well.
# 3; Incubation; 96 hr; 37C, 95% humidity, 5% CO2.
# 4; Reagent; 3 uL; CellTiter-Glo (Promega).
# 5; Incubation; 15 min; room temperature.
# 6; Detection; Luminescence, PHERAstar (BMG Labtech) plate reader.
# NOTES (numbers refer to Sequence numbers above)
# 1. MIPE 5.0 compounds were acoustically dispensed by Echo Acoustic Liquid Handler (Beckman Coulter Life Sciences). Each compound was plated at an 11-point concentration range with 1:3 dilution. Bortezomib, a proteasome inhibitor (final concentration, 20 uM), was used as a positive.
# 2. PEO1, PEO4, and PEO1/OlaR were trypsinized and dispensed in 5 uLof growth medium using a Multidrop Combi dispenser at a density of 600 cells per well to allow compounds to be present during the exponential growth phase.
# 3. Plates were incubated for 96 hours at standard incubator conditions and covered by a stainless steel gasketed lid to prevent evaporation.
# 4. Three microliters of CellTiter-Glo (Promega) were added to each well.
# 5. Plates were incubated at room temperature for 15 min with a stainless-steel lid in place.
# 6. Luminescence readings were taken using PHERAstar (BMG Labtech). […]
# [1] = measured here: PEO1 parental Z-AUC
SMILES,Z-AUC,Z-AUC [1],Z-AUC (measured here: PEO4 Z-AUC)
CC(C)COCC(CN(Cc1ccccc1)c1ccccc1)N1CCCC1 (centres undefined),1.09 (inactive),0.789,0.389
Cc1cc(C)c(/C=C2\C(=O)Nc3ccccc32)[nH]1,0.918 (inactive),0.596,0.161
Nc1ncn([C@@H]2O[C@H](CO)[C@@H](O)[C@H]2O)c(=O)n1,1.1 (inactive),0.0153,-0.332
CCCN(CCC)C(=O)C(CCC(=O)O)NC(=O)c1ccccc1 (centres undefined),0.987 (inactive),0.633,0.925
CC(=O)[C@]1(O)Cc2c(O)c3c(c(O)c2[C@@H](O[C@H]2C[C@H](N)[C@H](O)[C@H](C)O2)C1)C(=O)c1ccccc1C3=O,-0.489 (inactive),-0.953,-0.26
COc1ccc2c(c1OC)C(=O)O[C@@H]2[C@H]1c2c(cc3c(c2OC)OCO3)CCN1C,0.757 (inactive),0.922,0.499
COc1ccc([C@@H]2Sc3ccccc3N(CCN(C)C)C(=O)[C@@H]2OC(C)=O)cc1,1.43 (inactive),0.963,0.74
NC(=O)c1ncn([C@@H]2O[C@H](CO)[C@@H](O)[C@H]2O)c1O,1.15 (inactive) and 0.284 (inactive),0.935 and 0.686,1.08 and 0.519
